Compound activity as filed in PubChem.
DNA Pol III inh: qHTS Assay for Inhibitors of DNA Polymerase III Holoenzyme System; hit rate 0.25% among 71,000; reconstituted DNA polymerase III holoenzyme replication, biochemical; Potency, µM (top dose mostly 57.1 µM), for the others: at the top dose activity change, negative = inhibition; also: potency is read from the fitted curve at half-maximal effect; % is scaled to controls: 0 for no effect and ±100 for the full control effect
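Reconstituted *E. coli* holoenzyme (0.35 nM Pol III, 1 nM beta, 154 nM SSB, 2 nM primase) was preincubated with compound for 15 min at RT. Synthesis on 1.4 nM ssM13Gori ran 35 min, then was stopped with PicoGreen/EDTA and read as dsDNA fluorescence.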
BRCT inh green: qHTS Assay for Inhibitors of BRCT-Phosphoprotein Interaction (Green Fluorophore) | hit rate 0.05% among 75,000 | Potency, µM (doses to about 76.9 µM), for inactives: at the highest dose activity change, negative = inhibition, hits mostly inhibitors | BRCA1 BRCT-phosphopeptide binding, green fluorescence polarization | Breast cancer type 1 susceptibility protein (Homo sapiens), P38398;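 also: potency is read from the fitted curve at half-maximal effect; plate controls were peptide without protein for full effect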
Target sequence (P38398 whole entry, looked up): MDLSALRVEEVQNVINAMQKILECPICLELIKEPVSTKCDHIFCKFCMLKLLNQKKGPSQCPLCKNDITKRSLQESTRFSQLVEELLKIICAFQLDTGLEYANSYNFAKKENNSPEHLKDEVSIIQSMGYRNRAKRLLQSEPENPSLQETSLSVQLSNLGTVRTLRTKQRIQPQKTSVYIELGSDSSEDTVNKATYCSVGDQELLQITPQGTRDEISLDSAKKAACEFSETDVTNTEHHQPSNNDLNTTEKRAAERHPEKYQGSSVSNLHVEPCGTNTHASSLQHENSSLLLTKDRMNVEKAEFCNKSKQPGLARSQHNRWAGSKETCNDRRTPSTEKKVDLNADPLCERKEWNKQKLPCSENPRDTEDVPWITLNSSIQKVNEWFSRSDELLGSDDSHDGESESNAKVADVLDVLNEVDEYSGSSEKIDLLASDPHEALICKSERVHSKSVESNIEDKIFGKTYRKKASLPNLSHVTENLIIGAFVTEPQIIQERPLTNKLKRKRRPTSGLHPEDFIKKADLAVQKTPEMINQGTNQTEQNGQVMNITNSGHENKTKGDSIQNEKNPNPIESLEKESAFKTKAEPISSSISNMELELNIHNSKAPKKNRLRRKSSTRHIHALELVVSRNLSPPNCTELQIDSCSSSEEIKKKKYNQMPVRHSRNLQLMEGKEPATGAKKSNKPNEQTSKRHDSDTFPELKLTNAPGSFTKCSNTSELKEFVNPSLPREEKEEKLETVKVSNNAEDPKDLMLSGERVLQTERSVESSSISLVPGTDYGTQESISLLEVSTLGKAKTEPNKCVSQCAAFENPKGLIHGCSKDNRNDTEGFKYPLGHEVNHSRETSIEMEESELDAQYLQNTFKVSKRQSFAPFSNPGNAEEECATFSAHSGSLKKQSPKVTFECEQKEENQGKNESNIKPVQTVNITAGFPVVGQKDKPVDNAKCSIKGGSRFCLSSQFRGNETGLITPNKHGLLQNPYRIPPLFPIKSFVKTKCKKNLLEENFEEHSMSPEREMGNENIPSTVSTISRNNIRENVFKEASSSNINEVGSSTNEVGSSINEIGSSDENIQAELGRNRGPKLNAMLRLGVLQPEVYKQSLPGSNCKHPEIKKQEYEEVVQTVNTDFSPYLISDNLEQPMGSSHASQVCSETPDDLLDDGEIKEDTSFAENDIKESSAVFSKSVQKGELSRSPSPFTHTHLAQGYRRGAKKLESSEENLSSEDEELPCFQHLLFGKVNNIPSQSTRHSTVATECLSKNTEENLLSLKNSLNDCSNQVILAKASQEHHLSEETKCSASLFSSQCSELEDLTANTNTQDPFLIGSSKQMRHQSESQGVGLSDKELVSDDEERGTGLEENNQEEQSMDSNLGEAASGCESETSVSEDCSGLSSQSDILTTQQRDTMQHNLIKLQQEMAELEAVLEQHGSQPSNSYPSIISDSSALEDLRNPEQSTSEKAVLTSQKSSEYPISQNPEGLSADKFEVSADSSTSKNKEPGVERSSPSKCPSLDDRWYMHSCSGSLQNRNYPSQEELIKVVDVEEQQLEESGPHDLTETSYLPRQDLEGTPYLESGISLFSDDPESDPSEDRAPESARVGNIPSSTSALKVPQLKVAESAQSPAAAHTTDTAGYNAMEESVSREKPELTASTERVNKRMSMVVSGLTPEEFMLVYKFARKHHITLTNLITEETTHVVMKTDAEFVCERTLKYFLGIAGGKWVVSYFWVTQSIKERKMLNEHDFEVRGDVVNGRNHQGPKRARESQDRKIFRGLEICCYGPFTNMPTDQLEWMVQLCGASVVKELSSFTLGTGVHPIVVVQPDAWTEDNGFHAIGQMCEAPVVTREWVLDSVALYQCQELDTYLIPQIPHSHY
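Fluorescence polarization: His-tagged BRCT (~35 kDa BRCA1 C-terminus, 250 nM) bound to 100 nM fluorescein-labeled phosphorylated 10-aa BACH1 peptide, pH 7.3 phosphate buffer with DTT and Tween 20. Compounds incubated 12 min at room temperature; inhibition read as lowered polarization.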
BRCT PPI red: qHTS Assay for Inhibitors of BRCT-Phosphoprotein Interaction (Red Fluorophore); Breast cancer type 1 susceptibility protein (Homo sapiens), P38398; hit rate 0.03% among 75,000; BRCT-phosphopeptide binding, red fluorescence polarization; Potency, µM (highest dose often 76.9 µM), for the others: at the top dose activity change, negative = inhibition, most hits filed as inhibitors; also: % is scaled to controls: 0 for no effect and ±100 for the full control effect
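Fluorescence polarization: 100 nM His-tagged BRCA1 BRCT with 100 nM TAMRA-labelled phospho-BACH1 decapeptide, phosphate buffer pH 7.3 with 150 mM NaCl, DTT, 0.01% Tween 20; 12 min RT. Binding inhibition seen as FP decrease.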
YjeE inh: qHTS Assay for Inhibitors of YjeE; Potency, µM; hit rate 0.05% among 71,000; purified YjeE enzyme, qHTS inhibition assay
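Fluorescence polarization of a BODIPY Texas Red–ADP probe (2 uM) bound to purified YjeE (10 uM) was read after 15 min room-temperature incubation with compounds. Loss of polarization marks inhibitors; ADP serves as titrated control.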
* = called active by the depositor; i = inactive; u = inconclusive; x = not tested or not shown; ! = repeats disagree; [ ] = dose if it differs, or a comment. Compounds with a hit are over-represented: about 0.24% of the library has one in this group of screens. Calls follow the shape of the dose curve; as a rule, active = well fitted curve in the direction sought with a large enough effect; inconclusive = small, poorly fitted or top-dose-only effect, or another doubt; inactive = no such curve, though single readings can be large; an effect the other way counts as inactive or inconclusive.

SMILES | DNA Pol III inh | BRCT inh green | BRCT PPI red | YjeE inh
O=S(=O)(NCCNC/C=C\c1ccc(Br)cc1)c1cccc2cnccc12 | -2.3% | -1.3% | -2.4% | i
O=C1CC(=O)N(Cc2ccco2)C(=O)N1 | 15.8µM* | 17.0% | -0.4% | i
Nc1ncnc2oc(-c3ccco3)c(-c3ccco3)c12 | 10µM* | -26.7% | u | 100µM*
COc1[nH]c(/N=C/c2ccccc2)c(C#N)c1C#N | 12.7% | 25.1µM* | 31.6µM* | i
COc1ccc([C@H](O)c2ccccn2)cc1 | 1.4%[11.4 µM] | 0.6%[15.4 µM] | 0.3%[15.4 µM] | i
CC(=O)N[C@@H](CC(=O)O)C(=O)N[C@@H](CCC(=O)O)C(=O)O | 20µM*! | -2.2% | 1.2% | i
COc1ccc(-c2cc(=O)c3c(O)cc(O[C@H]4OC(COC5OC(C)C(O)C(O)[C@H]5O)C(O)C(O)C4O)cc3o2)cc1O (stereo not given in full) | x | -0.2%[3.08 µM] | 5.0% | x
CCOC(=O)c1ccc2c(c1)C1C=CCC1C(C(=O)O)N2 (stereo not given) | 15.8µM* | -29.0% | u | i
Nc1ncnc2c1ncn2[C@@H]1O[C@@H](COP(=O)(O)OP(=O)(O)OP(=O)(O)OP(=O)(O)OC[C@@H]2O[C@@H](n3cnc4c(N)ncnc43)[C@@H](O)[C@H]2O)[C@H](O)[C@@H]1O | -6.8% | -1.1% | -1.7% | 50.1µM*
O=C(Nc1ccc2nc(-c3ccco3)c(-c3ccco3)nc2c1)N1CCCCCC1 | 15.8µM* | -22.4% | u | i
C[n+]1cc2c3c(ccc2c2ccc4cc5c(cc4c21)OCO5)OCO3 | 31.6µM*! | -1.3%[3.08 µM] | 0.2% | i
c1coc(-c2nc3ccccc3nc2-c2ccco2)c1 | 25.1µM* | -3.1% | -3.0% | i
COc1cccc(-c2cc(NCc3ccccc3)ncn2)c1 | 1.2% | -1.2% | -1.3% | i
C[C@H]1[C@H](O)[C@@H](C)C=CC=CC=CC=CC=CC=CC=C[C@H](O[C@@H]2O[C@@H](C)[C@H](O)[C@@H](N)[C@@H]2O)C[C@@H]2O[C@](O)(C[C@@H](O)C[C@@H](O)[C@@H](O)CC[C@@H](O)C[C@@H](O)CC(=O)O[C@H]1C)C[C@H](O)[C@H]2C(=O)O | 0.1%[11.4 µM] | 11.0%[15.4 µM] | -0.1%[15.4 µM] | i
COc1cccc2c1C(=O)c1c(O)c3c(c(O)c1C2=O)C[C@](O)(C(C)=O)C[C@H]3O[C@@H]1C[C@H](N)[C@H](O)[C@H](C)O1 | 2µM* | 7.3%[34.4 µM] | u | i
CNC(=O)[C@@H]1O[C@@H](n2cnc3c(NCc4cccc(I)c4)ncnc32)[C@H](O)[C@@H]1O | -3.4% | -3.2% | -1.2% | i
CCOC(=O)c1sc(N)c(C(=O)Nc2ccc(C)cc2C)c1C | x | -0.7% | 0.3% | x
Cc1ccc(/C=c2\sc3nc(-c4ccccc4Br)nn3c2=O)o1 | -8.2% | 0.4% | 1.0% | i
Nc1ncnc2c1ncn2[C@@H]1CCCO1 | -1.4% | -2.0% | 1.5% | i
C[C@@]12C=CC(=O)C=C1CC[C@@H]1C2=CC[C@]2(C)[C@@H]1CC[C@H]2C(=O)CN1CCN(c2cc(N3CCCC3)nc(N3CCCC3)n2)CC1 | -2.4% | 0.7% | 1.6% | u
CCOC(=O)N1CCN(C(=O)c2ccccc2-c2ccccc2)CC1 | -1.3% | 0.6% | 0.0% | i
Cc1noc(C)c1-c1cncnc1N(C)Cc1ccco1 | -9.7% | -2.0% | -1.4% | i
COc1cccc2c1C(=O)c1c(O)c3c(c(O)c1C2=O)C[C@@](O)(C(=O)CO)C[C@@H]3O[C@H]1C[C@H](N)[C@H](O)[C@H](C)O1 | x | 9.7% | 10µM* | x
CCOC(=O)N1CCN(C(=O)Cn2ncc3ccccc32)CC1 | 25.1µM* | -2.4% | -2.7% | i
COc1ccc(/C=N/NC(=O)c2cc(-c3ccc(Cl)cc3)n[nH]2)cc1OC | x | -2.4% | 0.4% | x
SMILES | DNA Pol III inh | BRCT inh green | BRCT PPI red | YjeE inh
CCCCCCCCCCCC1=C(O)C(=O)C=C(O)C1=O | 6.31µM*! | -6.4% | -17.2% | i
Cc1cc2c(C(C)C)c(O)c(O)c(C=O)c2c(O)c1-c1c(C)cc2c(C(C)C)c(O)c(O)c(C=O)c2c1O | -13.5% | -16.8% | -26.0% | 100µM*!
CC1=C(\C=C/C(C)=C/C=C\C(C)=C\CO)C(C)(C)CCC1 | -1.8% | x | x | i
CCN(CC)CC[n+]1ccc2c(C)c3[nH]c4ccc(O)cc4c3c(C)c2c1 | 1.26µM* | -3.2%[15.4 µM] | -3.7%[15.4 µM] | i
CN1CCc2c(cc(O)c(O)c2Cl)[C@H](c2cccc(Cl)c2)C1 | -3.4% | -1.7% | -2.8% | i
COc1ccc2nc3cc(Cl)ccc3c(Nc3ccc(O)c(CN4CCN(C)CC4)c3)c2c1 | 5.01µM* | -2.1%[15.4 µM] | 1.4%[15.4 µM] | i
COc1cccc2c1C(=N)c1c(O)c3c(c(O)c1C2=O)C[C@](O)(C(C)=O)C[C@@H]3O[C@H]1C[C@H](N)[C@@H](O)[C@H](C)O1 | 3.16µM* | -0.5%[15.4 µM] | -1.7%[15.4 µM] | i
CCCC[C@@H]1C[C@H]1C(NC(=O)c1ccco1)c1ccccc1 (stereo not given in full) | -5.6% | 0.3% | 0.7% | i
CCCCCCCCCC(=O)N[C@@H](CN1CCOCC1)[C@@H](O)c1ccccc1 | -5.4% | -1.2% | -1.8% | i
COc1ccc(OC)c(N2C(=O)[C@@H]3C(c4ccccc4Cl)=NO[C@@H]3C2=O)c1 | 31.6µM* | -2.7% | -3.3% | i
CC(=O)[C@@]1(O)Cc2c(O)c3c(c(O)c2[C@H](O[C@H]2C[C@H](N)[C@H](O)[C@H](C)O2)C1)C(=O)c1ccccc1C3=O | 3.98µM* | -24.9% | 12.6µM* | 50.1µM*
CC(=O)N1CCCc2cc(S(=O)(=O)CCC(=O)N3CCN(c4cccc(C)c4)C(C)C3)ccc21 (stereo not given) | 15.8µM* | 1.1% | 0.7% | i
CC(=O)c1c(O)c(C)c(O)c2c1OC1=CC(=O)[C@H](C(C)=O)C(=O)[C@]12C | -2.1% | x | x | i
C[N+]1(C)CC[C@@H](OC(=O)[C@@](O)(c2ccccc2)C2CCCC2)C1 | -5.4%[25.6 µM] | -1.0%[34.4 µM] | 2.9%[34.4 µM] | i
Nc1nnc(-c2ccco2)s1 | 3.3% | -1.7% | -0.1% | i
Nc1ccccc1N=Nc1c(S(=O)(=O)O)cc2cc(S(=O)(=O)O)cc(O)c2c1O | 2.51µM* | -0.8%[15.4 µM] | -0.6%[15.4 µM] | i
Cc1ccc2c(c1C)NC(C(=O)O)C1CC=CC21 (stereo not given) | 25.1µM* | -18.9% | -24.9% | i
O=[N+]([O-])c1cccc2cn[nH]c12 | -2.5% | -5.2% | -3.2% | i
COc1ccc(N2CCN(Cc3cc(=O)oc4ccc(Cl)cc34)CC2)cc1 | -6.9% | -0.5% | -1.1% | i
CCC1=C2CC[C@H]3C(=O)NC(=O)[C@H]3[C@H]2[C@@]2(Cc3ccccc3)C(=NCC3CC3)OC(=O)N2C1=O | x | -1.0% | -1.0% | x
COc1ccc(OC)c([C@H]2Nc3ccccc3NC3=C2C(=O)CC(C)(C)C3)c1Br | 1.5% | x | x | i
Cc1cc(S(=O)(=O)Nc2ccccc2C(=O)O)ccc1F | x | -2.0% | -0.8% | x
